About 1,500 (3.8%) of roughly 39,000 compounds were called active. The sample as a whole holds a higher share of actives than the screen did.
Each compound was assayed on HSkMC (human skeletal muscle cells) (assay: cytotoxicity call (relative viability < 0.9)). Conditions: 10 µM.

Compound | cytotoxicity call
COc1ccc(S(=O)(=O)N2c3ccc(Cl)cc3[C@](O)(c3ccccc3Cl)[C@@H]2C(=O)N2CCC[C@H]2C(N)=O)cc1OC | inactive
C[C@H](CO)N1C[C@H](C)[C@H](CN(C)S(=O)(=O)c2ccc(F)cc2)Oc2ccc(NS(=O)(=O)c3ccc(F)cc3)cc2C1=O | inactive
C[C@@H]1CCCCO[C@@H](CN(C)CC2CCCCC2)[C@@H](C)CN([C@@H](C)CO)C(=O)c2cc(NC(=O)Nc3cccc4ccccc34)ccc2O1 | active
COc1cccc(CNC(=O)c2cc3c(c(-c4cccc(-c5cccc(C#N)c5)c4)n2)[C@H](CCO)N([S@@](=O)C(C)(C)C)C3)c1 | inactive
Cc1noc(C)c1NC(=O)Nc1cccc2c1O[C@H](CN(C)Cc1ccc(Oc3ccccc3)cc1)[C@@H](C)CN([C@@H](C)CO)C2=O | inactive
Cc1ccc(S(=O)(=O)Nc2ccc3c(c2)CC(=O)N([C@@H](C)CO)C[C@H](C)[C@@H](CN(C)Cc2ccc(Cl)c(Cl)c2)O3)cc1 | active
C[C@@H]1CN([C@H](C)CO)C(=O)c2cccc(NC(=O)Nc3ccc(C(F)(F)F)cc3)c2O[C@@H]1CN(C)Cc1ccc2c(c1)OCO2 | inactive
CCC(=O)Nc1nc2[nH]c(COC)cc(=O)n2n1 | inactive
COc1ccc(S(=O)(=O)N(C)C[C@H]2Oc3ccc(NC(=O)Cn4cnnn4)cc3CC(=O)N([C@@H](C)CO)C[C@H]2C)cc1 | inactive
COc1ccc(NC(=O)Nc2ccc3c(c2)CC(=O)N([C@@H](C)CO)C[C@H](C)[C@@H](CN(C)Cc2ccc(C(F)(F)F)cc2)O3)cc1 | inactive
C[C@H]1CCCCO[C@H](CN(C)C(=O)c2ccccc2)[C@@H](C)CN([C@@H](C)CO)C(=O)c2cc(NC(=O)Nc3ccc4c(c3)OCO4)ccc2O1 | inactive
CC(C)C[C@H]1NC(=O)[C@@H](CCCN)NC(=O)[C@H](C(C)C)NC(=O)[C@H]2CCCN2C(=O)[C@@H](Cc2ccccc2)NC(=O)[C@@H](CC(C)C)NC(=O)[C@@H](CCCN)NC(=O)[C@H](C(C)C)NC(=O)[C@H]2CCCN2C(=O)[C@@H](Cc2ccccc2)NC1=O | active
Cl.Cl.O=C1c2c(O)ccc(O)c2C(=O)c2c(NCCNCCO)ccc(NCCNCCO)c21 | active
COc1ccc(NC(=O)N2C[C@H](O)COC[C@H]3O[C@@H](CC(=O)NCc4ccccc4OC)CC[C@@H]32)cc1 | inactive
COc1ccc(CN(C)C[C@@H]2OCCCC[C@H](C)Oc3ccc(NC(=O)Nc4ccc(C(F)(F)F)cc4)cc3C(=O)N([C@@H](C)CO)C[C@H]2C)cc1 | active
C[C@@H]1CN([C@H](C)CO)C(=O)c2cccc(NC(=O)Nc3ccc(F)cc3)c2O[C@H]1CN(C)C(=O)Nc1ccc(C(F)(F)F)cc1 | inactive
COC(=O)c1cc(S(C)(=O)=O)ccc1OC | inactive
Cc1ccc(S(=O)(=O)Nc2ccc3c(c2)CC(=O)N([C@@H](C)CO)C[C@@H](C)[C@H](CN(C)C(=O)NC(C)C)O3)cc1 | inactive
C[C@H](CO)N1C[C@H](C)[C@@H](CN(C)Cc2ccc(Cl)c(Cl)c2)OCCCC[C@H](C)Oc2ccc(NS(=O)(=O)c3ccccc3)cc2C1=O | inactive
C[C@H](CO)N1C[C@H](C)[C@@H](CN(C)C(=O)Nc2ccccc2)Oc2ccc(NC(=O)CCCCCC(=O)Nc3ccccc3N)cc2C1=O | inactive

Compound | cytotoxicity call
C=CCOC(=O)[C@@H]1[C@H]2C(=O)O[C@H](c3ccccc3)[C@H](c3ccccc3)N2[C@H](c2ccccc2OCCO)[C@@]12C(=O)Nc1ccc(I)cc12 | inactive
C[C@@H]1CCCCO[C@@H](CN(C)CC2CCCCC2)[C@@H](C)CN([C@H](C)CO)C(=O)c2cc(NC(=O)Nc3ccc(C(F)(F)F)cc3)ccc2O1 | active
CN1CCN(C(=O)C[C@H]2C=C[C@H](NC(=O)Cc3ccccn3)[C@H](CO)O2)CC1 | inactive
C[C@H]1CN(C(=O)N(C)C)CCN1C(=O)N(C)C | inactive
CS(C)(=O)=O | inactive
Cc1ccc(S(=O)(=O)N(C)C[C@@H]2Oc3ccc(NC(=O)Nc4ccc(C(F)(F)F)cc4)cc3C(=O)N([C@H](C)CO)C[C@@H]2C)cc1 | inactive
C[C@H]1CN([C@@H](C)CO)C(=O)Cc2cc(NC(=O)Nc3cccc(C(F)(F)F)c3)ccc2O[C@H]1CN(C)S(=O)(=O)c1ccc(Cl)cc1 | active
O=C1O[C@@H](c2ccccc2)[C@@H](c2ccccc2)N2[C@@H](c3ccc(OCCO)cc3)[C@]3(C(=O)Nc4ccccc43)[C@@H](C(=O)N3CCCCCCC3)[C@H]12 | inactive
Cn1c(=O)c2c(ncn2C[C@@H](O)CO)n(C)c1=O | inactive
C/C=C/c1cccc(-c2nc(C(=O)NCc3ccccc3)cc3c2[C@H](CCO)N([S@@](=O)C(C)(C)C)C3)c1 | inactive
C[C@@H]1CN([C@H](C)CO)C(=O)Cc2cc(NC(=O)Nc3ccccc3)ccc2O[C@@H]1CN(C)Cc1ccc(Cl)c(Cl)c1 | active
C[C@@H]1CN([C@H](C)CO)C(=O)c2cccc(NC(=O)Nc3ccccc3)c2O[C@@H]1CN(C)Cc1ccc(Cl)c(Cl)c1 | inactive
COc1ccc(NC(=O)Nc2ccc3c(c2)C(=O)N([C@@H](C)CO)C[C@@H](C)[C@@H](CN(C)Cc2ccccc2)OCCCC[C@@H](C)O3)cc1 | inactive
C[C@H](CO)N1C[C@H](C)[C@H](CN(C)S(C)(=O)=O)Oc2ccc(NC(=O)Nc3ccc4c(c3)OCO4)cc2CC1=O | inactive
CC1=C(C)C(=O)C(C(CCCCCC(=O)O)c2ccccc2)=C(C)C1=O (stereo unspecified) | inactive
Cc1ccc(S(=O)(=O)Nc2ccc3c(c2)C(=O)N([C@H](C)CO)C[C@@H](C)[C@@H](CN(C)Cc2ccc(C(F)(F)F)cc2)O3)cc1 | active
C[C@@H]1CN([C@H](C)CO)C(=O)c2cc(NS(=O)(=O)c3ccccc3)ccc2O[C@H]1CN(C)Cc1ccc(Oc2ccccc2)cc1 | inactive
OC[C@H]1O[C@H](Nc2ccccc2)C[C@@H]1O | inactive
C[C@H]1CN([C@@H](C)CO)C(=O)c2cc(NS(=O)(=O)c3cn(C)cn3)ccc2O[C@H]1CN(C)C(=O)Nc1ccccc1 | inactive

Source: the antibiotic and cytotoxicity screens of Wong et al. (2023)
